From PubChem BioAssay (NCI)
About 79,000 compounds went through this panel and 15% of them were active in at least one assay; those are over-represented in the sample as a whole. The source made the active and inactive calls. Rule as the data show it: active = growth inhibition above about 70%; inactive = the rest.

Columns and labels:
[1] = NCI Yeast Anticancer Drug Screen. Data for the wt1 strain (AID 149);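 also: 0% = growth of vehicle-treated wt1 cultures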; settings: S. cerevisiae wt1 strain (SPY 50644) growth inhibition, stronger effect = higher value
Procedure, shortened: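 Vehicle-normalised growth inhibition; strain wt1; compound exposure.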

[2] = NCI Yeast Anticancer Drug Screen. Data for the rad50EPP+ strain (AID 151);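 also: 0% = growth of vehicle-treated control cultures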; settings: S. cerevisiae rad50 mutant strain, stronger effect = higher value
Procedure, shortened: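 Growth inhibition read against vehicle controls in rad50EPP+ yeast, a strain altered in DNA damage repair, after compound exposure.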

[3] = NCI Yeast Anticancer Drug Screen. Data for the mgt1 strain (AID 153); settings: S. cerevisiae mgt1 mutant growth inhibition, stronger effect = higher value
Procedure, shortened: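 mgt1 yeast grown with test compound; read-out is growth inhibition versus vehicle-treated cultures.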

[4] = NCI Yeast Anticancer Drug Screen. Data for the rad50 strain (AID 155);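 also: 0% = growth of vehicle-only cultures of the same strain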; settings: S. cerevisiae rad50 strain growth inhibition, stronger effect = higher value
Procedure, shortened: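 A DNA repair-deficient yeast mutant serves as the test organism; compound-induced growth inhibition is calculated against vehicle-treated cells.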

[5] = NCI Yeast Anticancer Drug Screen. Data for the mec2-1 strain (AID 157); settings: S. cerevisiae mec2-1 strain, stronger effect = higher value
Procedure, shortened: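 Yeast mec2-1 mutant treated with compound. Readout: growth inhibition vs vehicle controls.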

[6] = NCI Yeast Anticancer Drug Screen. Data for the sgs1 mgt1 strain (AID 161);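 also: 0% = growth of cultures given vehicle only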; settings: S. cerevisiae sgs1 mgt1 strain, stronger effect = higher value
Procedure, shortened: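 Read-out: growth inhibition vs vehicle controls. Cells: mutant yeast strain deficient in DNA damage repair.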

[7] = NCI Yeast Anticancer Drug Screen. Data for the cln2 rad14 strain (AID 165);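 also: 0% = growth equal to vehicle treated cultures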; settings: S. cerevisiae cln2 rad14 strain, stronger effect = higher value
Procedure, shortened: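 cln2 rad14 yeast strain; compound exposure; growth inhibition read vs vehicle controls.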

[8] = NCI Yeast Anticancer Drug Screen. Data for the bub3 strain (AID 167); settings: S. cerevisiae bub3 mutant strain, stronger effect = higher value
Procedure, shortened: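 Inhibition values come from growth of compound-treated mutant yeast normalised to vehicle-treated controls.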

[9] = NCI Yeast Anticancer Drug Screen. Data for the wt2 strain (AID 169);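 also: 0% = growth of vehicle-treated yeast cultures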; settings: S. cerevisiae wt2 strain growth inhibition, stronger effect = higher value
Procedure, shortened: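 Read-out: growth inhibition versus vehicle-treated control cultures after compound exposure of the yeast strain.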

[10] = NCI Yeast Anticancer Drug Screen. Data for the mlh1 strain (AID 171);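 also: 0% = growth of vehicle-treated control cultures of the same strain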; settings: S. cerevisiae mlh1 strain growth inhibition, stronger effect = higher value
Procedure, shortened: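 Read-out: growth inhibition versus vehicle controls. Strain: engineered yeast with a defined DNA repair or cell cycle defect, compound-treated.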

[11] = NCI Yeast Anticancer Drug Screen. Data for the sgs1 strain (AID 173);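 also: 0% = growth of vehicle-only control cultures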; settings: S. cerevisiae sgs1 mutant, stronger effect = higher value
Procedure, shortened: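 Read-out: yeast growth inhibition relative to vehicle controls, following compound exposure of a strain with a defined DNA repair/cell cycle alteration.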

[12] = NCI Yeast Anticancer Drug Screen. Data for the mlh1 rad18 strain (AID 175); settings: S. cerevisiae mlh1 rad18 strain growth inhibition, stronger effect = higher value
Procedure, shortened: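 Yeast w/ defined DNA-repair lesions; compound exposure; growth vs vehicle controls → % inhibition.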

[13] = NCI Yeast Anticancer Drug Screen. Data for the rad18 strain (AID 177); settings: S. cerevisiae rad18 mutant growth inhibition, stronger effect = higher value
Procedure, shortened: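 Readout: growth inhibition vs vehicle controls. Cells: genetically altered yeast strain, DNA repair defect.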

[14] = NCI Yeast Anticancer Drug Screen. Data for the rad14 strain (AID 159);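 also: 0% = growth of vehicle-treated control cultures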; settings: S. cerevisiae rad14 strain growth inhibition, stronger effect = higher value
Procedure, shortened: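 Vehicle-treated cultures served as the baseline for growth inhibition of a DNA repair-mutant yeast strain exposed to each compound.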

[15] = NCI Yeast Anticancer Drug Screen. Data for the CLN2oe strain (AID 163);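 also: 0% = growth of vehicle-only control cultures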; settings: S. cerevisiae CLN2oe strain, stronger effect = higher value
Procedure, shortened: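 Read-out: yeast growth inhibition, expressed relative to vehicle-only controls. The strain bears an engineered cell-cycle alteration.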

[16] = at 5.0 µM (retest, dose inferred, filed as 0.5)
[17] = at 50.0 µM (retest, dose inferred, filed as 5.0)

Measured: growth inhibition

CCN(CC)c1ccc(N=Nc2cc(S(=O)(=O)O)ccc2O)c(O)c1
active: [4]; [17] 73% | [5]; [17] 81% | [12]; [17] 75%
inactive: [1]; at 1.2 µM 8% | [1]; at 3.7 µM 15% | [1]; at 11.0 µM 20% | [1]; at 33.0 µM 29% | [1]; at 100.0 µM 51% | [2]; at 1.2 µM 8% | [2]; at 3.7 µM -8% | [2]; at 11.0 µM -19% | [2]; at 33.0 µM -23% | [2]; at 100.0 µM -46% | [3]; at 1.2 µM 3% | [3]; at 3.7 µM -9% | [3]; at 11.0 µM 4% | [3]; at 33.0 µM 9% | [3]; at 100.0 µM 27% | [4]; at 1.2 µM -11% | [4]; at 3.7 µM -19% | [4]; [16] 56% | [4]; at 11.0 µM -33% | [4]; at 33.0 µM -28% | [4]; at 50.0 µM 29.2% | [4]; at 100.0 µM -13% | [5]; at 1.2 µM -28% | [5]; at 3.7 µM -7% | [5]; [16] 55% | [5]; at 11.0 µM -19% | [5]; at 33.0 µM -9% | [5]; at 50.0 µM -14.1% | [5]; at 100.0 µM 22% | [6]; [16] -13% | [6]; [17] -3% | [6]; at 50.0 µM 66.1% | [7]; [16] 32% | [7]; [17] 39% | [7]; at 50.0 µM 21.5% | [8]; at 1.2 µM 24% | [8]; at 3.7 µM 17% | [8]; [16] 24% | [8]; at 11.0 µM 7% | [8]; at 33.0 µM 11% | [8]; [17] 45% | [8]; at 50.0 µM 50.9% | [8]; at 100.0 µM 35% | [9]; at 1.2 µM -13% | [9]; at 3.7 µM -6% | [9]; at 11.0 µM -42% | [9]; at 33.0 µM -64% | [9]; at 100.0 µM -38% | [10]; at 1.2 µM -12% | [10]; at 3.7 µM -37% | [10]; at 11.0 µM -22% | [10]; at 33.0 µM -3% | [10]; at 100.0 µM -12% | [11]; at 1.2 µM -13% | [11]; at 3.7 µM -10% | [11]; at 11.0 µM -12% | [11]; at 33.0 µM -1% | [11]; at 100.0 µM -15% | [12]; [16] 42% | [12]; at 50.0 µM 19.9% | [13]; at 1.2 µM 2% | [13]; at 3.7 µM 3% | [13]; at 11.0 µM 2% | [13]; at 33.0 µM -2% | [13]; at 100.0 µM 7%

CNc1ccc2[nH]c3ccccc3c2c1
inactive: [1]; at 1.2 µM 0% | [1]; at 3.7 µM 0% | [1]; at 11.0 µM 1% | [1]; at 33.0 µM -4% | [1]; at 100.0 µM 28% | [2]; at 1.2 µM 1% | [2]; at 3.7 µM -2% | [2]; at 11.0 µM -4% | [2]; at 33.0 µM 26% | [2]; at 100.0 µM 65% | [4]; at 1.2 µM -1% | [4]; at 3.7 µM -2% | [4]; [16] 7% | [4]; at 11.0 µM -2% | [4]; at 33.0 µM 1% | [4]; [17] 25% | [4]; at 100.0 µM 58% | [5]; at 1.2 µM -1% | [5]; at 3.7 µM 1% | [5]; [16] -1% | [5]; at 11.0 µM 0% | [5]; at 33.0 µM 1% | [5]; [17] -5% | [5]; at 50.0 µM 62.9% | [5]; at 100.0 µM 59% | [14]; at 1.2 µM -3% | [14]; at 3.7 µM -5% | [14]; at 11.0 µM -3% | [14]; at 33.0 µM 4% | [6]; [16] -11% | [6]; [17] 13% | [15]; at 1.2 µM -6% | [15]; at 3.7 µM -7% | [15]; at 11.0 µM 0% | [15]; at 33.0 µM -5% | [15]; at 100.0 µM 52% | [7]; [16] -14% | [7]; [17] 20% | [7]; at 50.0 µM 15.2% | [8]; at 1.2 µM -4% | [8]; at 3.7 µM -7% | [8]; [16] -11% | [8]; at 11.0 µM -8% | [8]; at 33.0 µM -10% | [8]; [17] -4% | [8]; at 50.0 µM 66.6% | [8]; at 100.0 µM 54% | [9]; at 1.2 µM -1% | [9]; at 3.7 µM -1% | [9]; at 11.0 µM 3% | [9]; at 33.0 µM 5% | [9]; at 100.0 µM 59% | [10]; at 1.2 µM 3% | [10]; at 3.7 µM 1% | [10]; at 11.0 µM 0% | [10]; at 33.0 µM 1% | [10]; at 100.0 µM 65% | [11]; at 1.2 µM 0% | [11]; at 3.7 µM 4% | [11]; at 11.0 µM 3% | [11]; at 33.0 µM 11% | [12]; [16] -20% | [13]; at 1.2 µM 2% | [13]; at 3.7 µM 0% | [13]; at 11.0 µM -11% | [13]; at 33.0 µM 18%
active: [4]; at 50.0 µM 90% | [14]; at 100.0 µM 80% | [6]; at 50.0 µM 80.9% | [11]; at 100.0 µM 83% | [12]; [17] 77% | [12]; at 50.0 µM 82.7% | [13]; at 100.0 µM 85%

Cc1ccc(C(C)C)c(C(=C2C=CC(=[N+](C)C)C=C2)c2c(C(C)C)ccc(C)c2O)c1O
active: [1]; at 11.0 µM 98% | [1]; at 33.0 µM 95% | [1]; at 100.0 µM 86% | [4]; [16] 84% | [4]; at 11.0 µM 97% | [4]; at 33.0 µM 93% | [4]; [17] 93% | [4]; at 50.0 µM 96.7% | [4]; at 100.0 µM 81% | [5]; at 11.0 µM 98% | [5]; at 33.0 µM 96% | [5]; [17] 96% | [5]; at 50.0 µM 97.5% | [5]; at 100.0 µM 88% | [14]; at 11.0 µM 98% | [14]; at 33.0 µM 94% | [14]; at 100.0 µM 85% | [6]; [17] 96% | [6]; at 50.0 µM 97.3% | [15]; at 11.0 µM 97% | [15]; at 33.0 µM 93% | [15]; at 100.0 µM 75% | [7]; [17] 94% | [7]; at 50.0 µM 95.2% | [8]; at 11.0 µM 97% | [8]; at 33.0 µM 93% | [8]; [17] 97% | [8]; at 50.0 µM 95.3% | [8]; at 100.0 µM 81% | [9]; at 11.0 µM 97% | [9]; at 33.0 µM 94% | [9]; at 100.0 µM 83% | [10]; at 11.0 µM 97% | [10]; at 33.0 µM 96% | [10]; at 100.0 µM 84%
inactive: [1]; at 1.2 µM 1% | [1]; at 3.7 µM -2% | [2]; at 1.2 µM -1% | [2]; at 3.7 µM 1% | [2]; at 11.0 µM -1% | [2]; at 33.0 µM -3% | [2]; at 100.0 µM -8% | [4]; at 1.2 µM 4% | [4]; at 3.7 µM 16% | [5]; at 1.2 µM -1% | [5]; at 3.7 µM 16% | [5]; [16] 53% | [14]; at 1.2 µM 1% | [14]; at 3.7 µM 19% | [6]; [16] 66% | [15]; at 1.2 µM 2% | [15]; at 3.7 µM 26% | [7]; [16] 51% | [8]; at 1.2 µM 3% | [8]; at 3.7 µM 8% | [8]; [16] 35% | [9]; at 1.2 µM 1% | [9]; at 3.7 µM -1% | [10]; at 1.2 µM 0% | [10]; at 3.7 µM 8%
